Out of some 220,000 compounds screened, about 830 (0.38%) were called active.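 The calls were made as follows: active = compound inhibiting the enzyme by more than half at any dose during confirmatory dose-response retesting; inconclusive = strong single-dose inhibitors picked by rank but not retested; inactive = the rest.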 These entries were drawn from the full list. Potency and affinity values are given separately.
target: Leucine aminopeptidase (Plasmodium falciparum (isolate 3D7)) (UniProt Q8IL11); test: P. falciparum M17LAP inhibitors, primary screen, biochemical, fluorogenic H-Leu-NHMec substrate, 1536-well (AID 1619); settings: recombinant M17LAP, H-Leu-NHMec fluorogenic kinetic assay; at 30 µM; active compounds read high;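 also: plate controls were full reaction with DMSO carrier for no effect and no enzyme background for full effect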
Sequence (Q8IL11 whole entry, looked up): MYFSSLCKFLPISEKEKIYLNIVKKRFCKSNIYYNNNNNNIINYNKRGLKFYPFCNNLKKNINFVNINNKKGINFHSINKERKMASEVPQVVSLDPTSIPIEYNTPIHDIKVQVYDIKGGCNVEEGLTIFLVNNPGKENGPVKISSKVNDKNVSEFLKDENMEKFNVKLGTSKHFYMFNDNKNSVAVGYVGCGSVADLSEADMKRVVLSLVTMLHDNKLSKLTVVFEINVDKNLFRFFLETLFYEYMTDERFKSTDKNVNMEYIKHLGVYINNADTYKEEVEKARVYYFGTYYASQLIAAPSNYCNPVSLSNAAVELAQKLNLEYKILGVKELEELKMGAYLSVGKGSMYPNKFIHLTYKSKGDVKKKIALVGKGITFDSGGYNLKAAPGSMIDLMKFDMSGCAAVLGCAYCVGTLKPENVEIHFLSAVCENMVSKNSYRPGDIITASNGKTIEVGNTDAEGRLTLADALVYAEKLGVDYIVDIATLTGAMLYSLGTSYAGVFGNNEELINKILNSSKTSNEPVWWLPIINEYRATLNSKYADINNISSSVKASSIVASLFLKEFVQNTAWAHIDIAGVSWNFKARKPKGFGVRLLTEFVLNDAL

inhibition, inactive:
CC#CCC(CC#CC)c1nc2ccccc2c(=O)n1N -1.78%
Cc1ccc(-c2noc(CCC(=O)NC3CCCc4ccccc43)n2)cc1 (stereo not given) -3.35%
Cc1ccc(Cn2ccc(NC(=O)c3cc(C4CC4)on3)n2)cc1 1.62%
Cc1ccc(Cn2ccc(NC(=O)c3cc(C)on3)n2)cc1 -2.56%
Cc1c(NC(C)c2ccccc2O)c(=O)n(-c2ccccc2)n1C (stereo not given) 3.02%
C/C(=C\C(=O)c1ccc(Br)cc1)Nc1ccc(Cl)cc1 -7.69%
CCc1nnc(NS(=O)(=O)c2ccc(NS(=O)(=O)c3ccc(NC(C)=O)cc3)cc2)s1 35.4%
COc1ccc(C(=O)Nc2ccc(S(=O)(=O)Nc3nccnc3OC)cc2)cc1OC 16.3%
COc1nccnc1NS(=O)(=O)c1ccc(N=Cc2c(C)[nH]n(-c3ccc(Cl)cc3)c2=O)cc1 38.5%
Cc1ccc(-n2[nH]c(C)c(C=Nc3ccc(S(=O)(=O)Nc4nccs4)cc3)c2=O)cc1C -8.94%
CCc1nnc(NS(=O)(=O)c2ccc(N3C(=O)c4ccc(C(=O)O)cc4C3=O)cc2)s1 3.4%
Cc1[nH]n(-c2ccccc2)c(=O)c1C=Nc1ccc(S(=O)(=O)Nc2nccs2)cc1 3.82%
CCc1nnc(NS(=O)(=O)c2ccc(N=Cc3c(C)[nH]n(-c4ccc(Cl)cc4)c3=O)cc2)s1 45.4%
Cc1cc(C)nc(NS(=O)(=O)c2ccc(N=Cc3c(C)[nH]n(-c4ccccc4)c3=O)cc2)n1 6.98%
O=C(CN1CCOCC1)Nc1ccccc1-c1ccccc1 -4.42%
CCOc1ccccc1N1CCN(C(=O)c2c(C)noc2C)CC1 -5.81%
CCC1CCCN1Cn1cnc2c([nH]c3ccc(C)cc32)c1=O (stereo not given) 0.76%
CCCc1nnc(NC(=O)CCC(=O)NCc2ccc(OC)cc2)s1 13.8%
CCCCOc1ccccc1Cn1c(=O)oc2ccc(C)cc21 -14.1%
O=C(CSc1ncccn1)n1c2c(c3ccccc31)CCCC2 0.07%
Cc1nc2ccccc2c2c1C(=O)N(C1CCCCCCC1)C2=O -2.77%
CN1C(=O)CSc2ccc(NC(=O)N3CCN(c4ccccc4)CC3)cc21 -3.56%
CC1CN(C(=O)c2ccc(N3CCCCC3)c([N+](=O)[O-])c2)CC(C)O1 (stereo not given) 8.04%
Cc1noc(NS(=O)(=O)c2ccc(NC(=O)c3cnc4n(c3=O)CCS4)cc2)c1C 36%
CCOc1cc(/C=N/NC(=S)Nc2ccccc2C(F)(F)F)ccc1OCC(=O)N1CCOCC1 0.32%
